Assay results: the supplement of paper PMC6555819

Columns and labels:
Test in all cases: PBM binding z-score (relative to random genomic background probes); higher = stronger binding; sequences stand for … in GC…GCGATTGACAGCGTAGAATGAAGG
[1] = system: RARg homodimer (NR concentration 270 nM)
Procedure, shortened: (§1)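 Random background probes are the reference for binding z-scores. These scores derive from regression-normalized fluorescence on custom Agilent 4×180K protein-binding microarrays incubated 1 h with ligand-free nuclear receptor dimers. Binding was detected with antibodies against each partner (one per run).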

[2] = system: RXRa DBDmut IVT, anti-RXR (DBD mutation: RXRa K156A/R161A, NR concentration 90 nM)
Procedure, shortened: as §1

[3] = system: THRa homodimer (NR concentration 90 nM)
Procedure, shortened: as §1

[4] = system: VDR homodimer (NR concentration 270 nM)
Procedure, shortened: as §1

[5] = system: THRa:RXRa (NR concentration 90 nM, RXRa partner concentration 90 nM)
Procedure, shortened: as §1

Sequence	PBM binding z-score [1]	PBM binding z-score [2]	PBM binding z-score [3]	PBM binding z-score [4]	PBM binding z-score [5]
CAAACGAGGTCAAGGTCAAAGTCGGTTTGTGCCA	8.18	4.52	4.79	6.15	–
CCTTACGGGTCACGAGGTCATAGCACGACGAGCG	6.74	3.05	3.43	4.83	4.58
TCTCGGAGGTCACGAAAGGTCAGAGCTCGACATC	9.26	3.38	2.36	3.58	–
CCTTAAGGGTCACGAGGTTATAGCACGACGAGCG	7.23	3.17	1.24	2.91	4.24
GCTTAGGGGTCAAAGGTTATAGCATGAATAGAAT	7.06	4.82	0.683	4.44	4.68
CAAACTAGGTCAAAAGGTCAAAGTCCGCTTCCCG	8.65	2.66	1.87	3.77	4.48
CAAAATAGGTCACCGGAAGGTCAAAGTCCGCATG	8.46	2.03	1.82	3.41	4.65
ATCGAAAGGTCAAAGGTGAGTATACCCACCCGAA	8.44	3.46	0.712	2.97	4.31
TATACAGGGTCAAAGGTCAGAGTACGAATGTCGA	7.28	3.34	1.79	4.33	–
CAAACGAGGTCACAGAGGTCAAAGTCCGTGCGTA	9.3	4.98	5.02	10.5	–
CGTCAAAGGTCAACTAAGGTAACGTAAAGCACGC	9.23	3.52	2.46	2.23	5.48
